# Reference: paper PMC7862700, “An all-to-all approach to the identification of sequence-specific readers for epigenetic DNA modifications on cytosine”
# Columns and labels:
# Assay in all cases: DAPPL (digital affinity profiling via proximity ligation, sequencing); 10 mM Tris-HCl pH 7.5, 50 mM NaCl, 1 mM DTT, 4% glycerol, room temperature, 30 min; GST-TFs on glutathione beads, 16-mer random dsDNA library, 0.1% formaldehyde crosslink after washing; high values mean tight binding
# FLI1 = target: T1, FLI1 (Homo sapiens, UniProt Q01543 1-452); conditions: protein: recombinant; tags: N-terminal GST; dsDNA, one strand shown
# T1 sequence: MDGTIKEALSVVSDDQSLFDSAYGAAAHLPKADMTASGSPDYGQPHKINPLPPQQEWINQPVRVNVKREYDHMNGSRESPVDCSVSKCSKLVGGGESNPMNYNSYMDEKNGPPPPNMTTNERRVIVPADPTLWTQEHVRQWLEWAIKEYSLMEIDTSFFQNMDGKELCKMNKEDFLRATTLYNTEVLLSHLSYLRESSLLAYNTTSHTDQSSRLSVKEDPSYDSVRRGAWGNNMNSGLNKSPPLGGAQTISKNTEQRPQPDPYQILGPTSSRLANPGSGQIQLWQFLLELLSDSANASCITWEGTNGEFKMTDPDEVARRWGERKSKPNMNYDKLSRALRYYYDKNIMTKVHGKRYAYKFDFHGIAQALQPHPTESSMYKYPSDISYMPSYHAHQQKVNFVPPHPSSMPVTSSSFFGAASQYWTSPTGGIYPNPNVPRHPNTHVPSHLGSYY
# Summary of the method: (§1)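 Pools were built from human transcription factors expressed in yeast as GST fusions, captured on glutathione beads and DNA-barcoded, along with a tag-only sample. Incubation with 200 nmole of a 16-mer random double-stranded DNA library lasted 30 min at room temperature in Tris/NaCl/DTT/glycerol buffer, and was followed by washing, 0.1% formaldehyde crosslinking, proximity ligation, PCR amplification and Illumina NextSeq500 sequencing. Binding signal is the quotient of each hexamer's read frequency for a factor and its frequency for the tag-only sample.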
# ELK1 = target: T2, ELK1 (Homo sapiens, UniProt P19419 1-428); conditions: protein: recombinant; tags: N-terminal GST; dsDNA, one strand shown
# T2 sequence: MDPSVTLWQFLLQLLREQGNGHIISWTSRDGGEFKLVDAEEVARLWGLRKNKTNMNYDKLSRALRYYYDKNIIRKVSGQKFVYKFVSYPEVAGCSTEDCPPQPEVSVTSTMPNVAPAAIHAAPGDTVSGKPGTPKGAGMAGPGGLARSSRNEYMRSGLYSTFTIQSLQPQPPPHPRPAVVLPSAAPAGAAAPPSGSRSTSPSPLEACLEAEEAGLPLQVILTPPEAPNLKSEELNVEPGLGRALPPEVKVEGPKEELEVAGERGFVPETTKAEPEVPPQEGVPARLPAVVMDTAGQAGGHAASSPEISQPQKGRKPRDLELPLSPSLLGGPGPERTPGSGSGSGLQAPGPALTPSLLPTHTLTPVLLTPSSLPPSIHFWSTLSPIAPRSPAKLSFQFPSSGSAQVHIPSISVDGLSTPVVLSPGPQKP
# Summary of the method: as §1
# GABPA = target: T3, GABPA (Homo sapiens, UniProt Q06546 1-454); conditions: protein: recombinant; tags: N-terminal GST; dsDNA, one strand shown
# T3 sequence: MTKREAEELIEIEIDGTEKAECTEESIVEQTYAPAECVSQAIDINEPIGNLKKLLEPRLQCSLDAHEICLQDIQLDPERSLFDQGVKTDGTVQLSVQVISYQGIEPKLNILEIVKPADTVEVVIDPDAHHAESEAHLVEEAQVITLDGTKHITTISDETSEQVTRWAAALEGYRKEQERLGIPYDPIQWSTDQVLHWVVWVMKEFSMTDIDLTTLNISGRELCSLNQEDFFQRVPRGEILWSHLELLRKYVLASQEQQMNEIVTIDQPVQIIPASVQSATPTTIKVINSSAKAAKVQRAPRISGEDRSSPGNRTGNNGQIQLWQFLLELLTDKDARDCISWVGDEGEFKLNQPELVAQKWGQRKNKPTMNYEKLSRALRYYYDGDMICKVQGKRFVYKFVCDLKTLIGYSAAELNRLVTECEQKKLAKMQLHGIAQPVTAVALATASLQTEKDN
# Summary of the method: as §1
# ERG = target: T4, ERG (Homo sapiens, UniProt P11308 1-479); conditions: protein: recombinant; tags: N-terminal GST; dsDNA, one strand shown
# T4 sequence: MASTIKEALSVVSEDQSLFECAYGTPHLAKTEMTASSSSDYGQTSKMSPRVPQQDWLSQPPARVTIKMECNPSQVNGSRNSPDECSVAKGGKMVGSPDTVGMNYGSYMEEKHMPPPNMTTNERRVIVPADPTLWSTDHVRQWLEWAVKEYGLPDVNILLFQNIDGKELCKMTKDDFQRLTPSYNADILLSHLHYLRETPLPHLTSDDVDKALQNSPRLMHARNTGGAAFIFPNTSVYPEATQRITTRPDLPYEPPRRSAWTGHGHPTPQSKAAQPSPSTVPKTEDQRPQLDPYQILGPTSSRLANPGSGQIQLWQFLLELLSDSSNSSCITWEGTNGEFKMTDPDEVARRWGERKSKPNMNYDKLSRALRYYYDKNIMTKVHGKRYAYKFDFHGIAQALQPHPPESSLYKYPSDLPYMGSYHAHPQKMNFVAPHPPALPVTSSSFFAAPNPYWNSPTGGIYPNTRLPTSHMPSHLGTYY
# Summary of the method: as §1
# ELF1 = ELF1 (Homo sapiens, UniProt P32519 1-619); conditions: protein: recombinant; tags: N-terminal GST; dsDNA, one strand shown
# Summary of the method: as §1
# EHF = target: T5, EHF (Homo sapiens, UniProt Q9NZC4 1-300); conditions: protein: recombinant; tags: N-terminal GST; dsDNA, one strand shown
# T5 sequence: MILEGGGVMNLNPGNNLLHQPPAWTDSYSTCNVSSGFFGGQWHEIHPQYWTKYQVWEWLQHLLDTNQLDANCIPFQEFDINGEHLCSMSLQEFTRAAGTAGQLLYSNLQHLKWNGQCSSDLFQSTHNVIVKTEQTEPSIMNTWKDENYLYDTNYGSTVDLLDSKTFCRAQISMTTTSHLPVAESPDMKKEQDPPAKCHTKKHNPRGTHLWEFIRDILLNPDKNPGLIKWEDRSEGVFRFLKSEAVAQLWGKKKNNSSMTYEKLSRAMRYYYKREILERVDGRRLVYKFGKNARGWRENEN
# Summary of the method: as §1
# SPI1 = SPI1 (Homo sapiens, UniProt P17947 1-270); conditions: protein: recombinant; tags: N-terminal GST; dsDNA, one strand shown
# Summary of the method: as §1
# SPIB = SPIB (Homo sapiens, UniProt Q01892 1-262); conditions: protein: recombinant; tags: N-terminal GST; dsDNA, one strand shown
# Summary of the method: as §1
# ELK3 = target: T6, ELK3 (Homo sapiens, UniProt P41970 1-407); conditions: protein: recombinant; tags: N-terminal GST; dsDNA, one strand shown
# T6 sequence: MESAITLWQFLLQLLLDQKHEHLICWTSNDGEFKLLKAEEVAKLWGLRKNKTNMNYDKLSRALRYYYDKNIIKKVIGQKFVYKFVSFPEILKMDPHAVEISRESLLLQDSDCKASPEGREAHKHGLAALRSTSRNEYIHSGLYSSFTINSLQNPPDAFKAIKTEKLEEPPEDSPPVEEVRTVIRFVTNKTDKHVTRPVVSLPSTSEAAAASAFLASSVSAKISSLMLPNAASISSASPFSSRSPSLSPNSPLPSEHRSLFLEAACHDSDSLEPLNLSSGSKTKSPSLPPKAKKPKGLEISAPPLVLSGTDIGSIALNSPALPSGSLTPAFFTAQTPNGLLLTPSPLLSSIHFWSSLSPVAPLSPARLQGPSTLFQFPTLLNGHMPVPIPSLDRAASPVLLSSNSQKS
# Summary of the method: as §1
# FEV = target: T7, FEV (Homo sapiens, UniProt Q99581 1-238); conditions: protein: recombinant; tags: N-terminal GST; dsDNA, one strand shown
# T7 sequence: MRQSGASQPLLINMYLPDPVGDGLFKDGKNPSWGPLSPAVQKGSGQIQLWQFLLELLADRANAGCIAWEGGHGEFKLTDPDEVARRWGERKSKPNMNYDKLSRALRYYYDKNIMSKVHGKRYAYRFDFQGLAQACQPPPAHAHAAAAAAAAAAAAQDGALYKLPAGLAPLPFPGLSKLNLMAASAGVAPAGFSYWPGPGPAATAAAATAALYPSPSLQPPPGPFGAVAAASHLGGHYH
# Summary of the method: as §1
# ETV5 = ETV5 (Homo sapiens, UniProt P41161 1-510); conditions: protein: recombinant; tags: N-terminal GST; dsDNA, one strand shown
# Summary of the method: as §1
# HSF1 = HSF1 (Homo sapiens, UniProt Q00613 1-529); conditions: protein: recombinant; tags: N-terminal GST; chain copies: 3; dsDNA, one strand shown
# Summary of the method: as §1
# SPIC = target: T8, SPIC (Homo sapiens, UniProt Q8N5J4 1-248); conditions: protein: recombinant; tags: N-terminal GST; dsDNA, one strand shown
# T8 sequence: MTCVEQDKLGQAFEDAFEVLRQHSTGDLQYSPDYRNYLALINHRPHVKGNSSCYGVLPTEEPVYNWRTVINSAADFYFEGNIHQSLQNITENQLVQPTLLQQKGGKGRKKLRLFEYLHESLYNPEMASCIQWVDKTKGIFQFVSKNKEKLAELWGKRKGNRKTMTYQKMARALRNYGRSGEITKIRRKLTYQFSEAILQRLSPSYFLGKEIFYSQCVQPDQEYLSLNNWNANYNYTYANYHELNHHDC
# Summary of the method: as §1
# ELF4 = ELF4 (Homo sapiens, UniProt Q99607 1-663); conditions: protein: recombinant; tags: N-terminal GST; dsDNA, one strand shown
# Summary of the method: as §1
# ELK4 = target: T9, ELK4 (Homo sapiens, UniProt P28324-2 1-405); conditions: protein: recombinant; tags: N-terminal GST; dsDNA, one strand shown
# T9 sequence: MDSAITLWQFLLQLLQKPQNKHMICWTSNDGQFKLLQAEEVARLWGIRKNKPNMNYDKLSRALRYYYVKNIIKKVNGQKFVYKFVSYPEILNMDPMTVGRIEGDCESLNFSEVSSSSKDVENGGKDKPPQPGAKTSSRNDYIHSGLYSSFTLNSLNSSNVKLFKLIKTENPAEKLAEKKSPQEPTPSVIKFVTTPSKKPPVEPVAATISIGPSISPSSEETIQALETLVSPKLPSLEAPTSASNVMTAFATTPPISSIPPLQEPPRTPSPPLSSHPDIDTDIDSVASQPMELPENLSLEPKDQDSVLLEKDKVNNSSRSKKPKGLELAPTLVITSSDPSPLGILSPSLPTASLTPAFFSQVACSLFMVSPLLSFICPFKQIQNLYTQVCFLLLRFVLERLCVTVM
# Summary of the method: as §1
# ETV2 = target: T10, ETV2 (Homo sapiens, UniProt O00321 1-342); conditions: protein: recombinant; tags: N-terminal GST; dsDNA, one strand shown
# T10 sequence: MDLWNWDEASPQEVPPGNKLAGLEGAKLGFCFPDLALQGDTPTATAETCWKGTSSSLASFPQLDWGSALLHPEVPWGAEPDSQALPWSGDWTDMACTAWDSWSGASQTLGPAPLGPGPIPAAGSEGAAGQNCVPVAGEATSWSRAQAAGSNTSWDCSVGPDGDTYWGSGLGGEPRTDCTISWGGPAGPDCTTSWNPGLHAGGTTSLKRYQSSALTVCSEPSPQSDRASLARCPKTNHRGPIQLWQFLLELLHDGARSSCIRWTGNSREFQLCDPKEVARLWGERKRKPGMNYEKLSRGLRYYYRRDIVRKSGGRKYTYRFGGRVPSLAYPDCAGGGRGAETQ
# Summary of the method: as §1
# ELF3 = target: T11, ELF3 (Homo sapiens, UniProt P78545 1-371); conditions: protein: recombinant; tags: N-terminal GST; dsDNA, one strand shown
# T11 sequence: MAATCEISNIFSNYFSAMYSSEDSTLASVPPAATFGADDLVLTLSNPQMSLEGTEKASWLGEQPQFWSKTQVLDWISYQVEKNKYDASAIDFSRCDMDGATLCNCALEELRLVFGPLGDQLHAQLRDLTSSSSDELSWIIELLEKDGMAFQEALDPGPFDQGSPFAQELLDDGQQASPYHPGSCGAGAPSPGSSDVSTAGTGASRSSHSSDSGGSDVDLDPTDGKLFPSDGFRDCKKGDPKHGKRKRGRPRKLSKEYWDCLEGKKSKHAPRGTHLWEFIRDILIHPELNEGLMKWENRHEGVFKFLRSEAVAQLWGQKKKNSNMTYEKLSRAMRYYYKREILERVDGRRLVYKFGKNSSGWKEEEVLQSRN
# Summary of the method: as §1
# CRX = CRX (Homo sapiens, UniProt O43186 1-299); conditions: protein: recombinant; tags: N-terminal GST; dsDNA, one strand shown
# Summary of the method: as §1
# ETV1 = ETV1 (Homo sapiens, UniProt P50549 1-477); conditions: protein: recombinant; tags: N-terminal GST; dsDNA, one strand shown
# Summary of the method: as §1
# ETV1, sequence (P50549 whole entry): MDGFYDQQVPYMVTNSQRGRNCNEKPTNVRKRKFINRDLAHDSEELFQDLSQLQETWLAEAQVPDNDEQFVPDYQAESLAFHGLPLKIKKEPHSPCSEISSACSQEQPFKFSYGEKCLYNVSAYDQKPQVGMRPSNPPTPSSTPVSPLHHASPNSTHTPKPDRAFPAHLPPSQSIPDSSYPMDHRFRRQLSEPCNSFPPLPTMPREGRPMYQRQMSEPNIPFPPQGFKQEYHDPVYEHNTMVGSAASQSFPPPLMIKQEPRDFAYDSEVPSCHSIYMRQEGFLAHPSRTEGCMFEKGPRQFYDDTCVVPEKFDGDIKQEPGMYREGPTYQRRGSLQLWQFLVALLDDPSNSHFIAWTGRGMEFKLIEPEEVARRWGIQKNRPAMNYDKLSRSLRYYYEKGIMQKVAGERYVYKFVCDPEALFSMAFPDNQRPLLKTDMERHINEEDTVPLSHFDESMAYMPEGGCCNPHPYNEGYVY
# ELF1, sequence (P32519 whole entry): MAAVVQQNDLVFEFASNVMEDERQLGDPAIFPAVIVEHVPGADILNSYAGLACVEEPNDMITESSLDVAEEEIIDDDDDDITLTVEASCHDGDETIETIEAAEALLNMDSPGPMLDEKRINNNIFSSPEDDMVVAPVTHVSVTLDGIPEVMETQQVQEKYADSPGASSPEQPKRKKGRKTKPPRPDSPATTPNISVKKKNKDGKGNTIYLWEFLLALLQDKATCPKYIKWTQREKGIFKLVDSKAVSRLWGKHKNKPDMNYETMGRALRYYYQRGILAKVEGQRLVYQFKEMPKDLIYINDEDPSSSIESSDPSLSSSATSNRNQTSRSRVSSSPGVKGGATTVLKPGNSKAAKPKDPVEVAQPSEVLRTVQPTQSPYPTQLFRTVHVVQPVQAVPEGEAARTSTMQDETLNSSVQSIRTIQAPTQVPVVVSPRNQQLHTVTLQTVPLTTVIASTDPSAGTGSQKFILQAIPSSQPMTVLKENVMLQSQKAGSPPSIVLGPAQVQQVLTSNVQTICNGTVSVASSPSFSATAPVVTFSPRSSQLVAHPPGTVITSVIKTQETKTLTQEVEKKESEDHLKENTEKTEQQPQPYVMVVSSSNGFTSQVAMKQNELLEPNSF
# CRX, sequence (O43186 whole entry): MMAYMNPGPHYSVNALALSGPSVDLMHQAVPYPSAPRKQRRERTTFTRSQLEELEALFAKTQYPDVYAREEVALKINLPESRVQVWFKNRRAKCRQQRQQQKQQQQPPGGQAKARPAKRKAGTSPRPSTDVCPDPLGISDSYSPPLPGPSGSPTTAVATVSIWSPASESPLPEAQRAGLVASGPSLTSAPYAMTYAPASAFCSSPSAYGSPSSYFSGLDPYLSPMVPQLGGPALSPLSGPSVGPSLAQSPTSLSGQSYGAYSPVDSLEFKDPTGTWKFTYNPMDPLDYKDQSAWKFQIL
# ELF4, sequence (Q99607 whole entry): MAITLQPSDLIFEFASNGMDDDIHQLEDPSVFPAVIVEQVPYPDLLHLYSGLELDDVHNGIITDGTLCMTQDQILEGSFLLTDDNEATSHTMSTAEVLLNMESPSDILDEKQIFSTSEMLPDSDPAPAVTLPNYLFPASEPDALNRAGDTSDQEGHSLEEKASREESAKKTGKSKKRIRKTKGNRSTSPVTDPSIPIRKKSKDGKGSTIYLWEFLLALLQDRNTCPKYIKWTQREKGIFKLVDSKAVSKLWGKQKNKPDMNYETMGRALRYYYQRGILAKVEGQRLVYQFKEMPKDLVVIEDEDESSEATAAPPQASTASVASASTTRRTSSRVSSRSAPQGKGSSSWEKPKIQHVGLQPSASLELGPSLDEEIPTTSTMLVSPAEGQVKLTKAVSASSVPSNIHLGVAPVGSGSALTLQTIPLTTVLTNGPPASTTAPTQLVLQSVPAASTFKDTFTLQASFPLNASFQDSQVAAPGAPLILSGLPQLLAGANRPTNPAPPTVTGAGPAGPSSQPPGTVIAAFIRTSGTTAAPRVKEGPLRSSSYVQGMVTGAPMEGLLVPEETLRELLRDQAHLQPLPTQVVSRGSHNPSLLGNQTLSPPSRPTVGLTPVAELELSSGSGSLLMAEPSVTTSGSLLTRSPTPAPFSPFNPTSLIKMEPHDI
# SPIB, sequence (Q01892 whole entry): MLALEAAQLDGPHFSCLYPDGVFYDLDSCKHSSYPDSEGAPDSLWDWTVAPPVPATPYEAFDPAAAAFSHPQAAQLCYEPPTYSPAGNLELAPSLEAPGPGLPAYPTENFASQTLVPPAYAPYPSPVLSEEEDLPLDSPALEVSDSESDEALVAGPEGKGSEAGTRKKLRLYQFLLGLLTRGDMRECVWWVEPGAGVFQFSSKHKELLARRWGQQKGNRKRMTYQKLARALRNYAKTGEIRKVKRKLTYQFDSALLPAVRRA
# ETV5, sequence (P41161 whole entry): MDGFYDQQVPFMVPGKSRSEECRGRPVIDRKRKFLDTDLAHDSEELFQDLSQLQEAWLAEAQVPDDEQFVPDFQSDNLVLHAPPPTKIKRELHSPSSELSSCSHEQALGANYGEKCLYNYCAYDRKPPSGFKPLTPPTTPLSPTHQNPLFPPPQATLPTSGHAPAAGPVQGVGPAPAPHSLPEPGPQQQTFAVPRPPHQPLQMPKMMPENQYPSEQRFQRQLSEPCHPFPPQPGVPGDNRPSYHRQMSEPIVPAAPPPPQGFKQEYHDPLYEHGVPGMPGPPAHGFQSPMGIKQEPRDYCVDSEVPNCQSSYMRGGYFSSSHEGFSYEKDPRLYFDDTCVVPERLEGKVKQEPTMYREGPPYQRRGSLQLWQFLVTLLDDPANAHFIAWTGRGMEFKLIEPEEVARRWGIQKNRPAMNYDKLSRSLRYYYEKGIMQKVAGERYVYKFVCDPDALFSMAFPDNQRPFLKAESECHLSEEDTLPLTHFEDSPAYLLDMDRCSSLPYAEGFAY
# HSF1, sequence (Q00613 whole entry): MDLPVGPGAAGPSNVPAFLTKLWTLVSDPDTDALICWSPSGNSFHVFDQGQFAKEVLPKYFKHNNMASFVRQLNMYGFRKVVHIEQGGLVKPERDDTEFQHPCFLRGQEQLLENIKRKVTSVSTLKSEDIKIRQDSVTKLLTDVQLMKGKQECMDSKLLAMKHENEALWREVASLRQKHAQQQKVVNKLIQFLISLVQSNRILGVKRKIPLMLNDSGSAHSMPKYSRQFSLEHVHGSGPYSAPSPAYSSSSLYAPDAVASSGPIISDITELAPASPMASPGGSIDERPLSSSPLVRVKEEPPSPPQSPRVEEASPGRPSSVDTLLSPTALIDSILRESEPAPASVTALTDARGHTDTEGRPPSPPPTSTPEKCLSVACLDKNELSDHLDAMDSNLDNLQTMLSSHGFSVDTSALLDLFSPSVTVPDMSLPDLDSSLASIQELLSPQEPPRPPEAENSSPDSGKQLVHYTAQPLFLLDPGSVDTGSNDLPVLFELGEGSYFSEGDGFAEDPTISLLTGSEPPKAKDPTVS
sequence,measurement,setting,value
AATCCG,binding signal,FLI1,"1.53 fold enrichment (6-mer frequency, TF over GST control)"
same,binding signal,ELK1,"1.62 fold enrichment (6-mer frequency, TF over GST control)"
same,binding signal,GABPA,"1.44 fold enrichment (6-mer frequency, TF over GST control)"
same,binding signal,ERG,"1.84 fold enrichment (6-mer frequency, TF over GST control)"
same,binding signal,ELF1,"1.5 fold enrichment (6-mer frequency, TF over GST control)"
same,binding signal,EHF,"1.55 fold enrichment (6-mer frequency, TF over GST control)"
same,binding signal,SPI1,"1.59 fold enrichment (6-mer frequency, TF over GST control)"
same,binding signal,SPIB,"1.68 fold enrichment (6-mer frequency, TF over GST control)"
same,binding signal,ELK3,"1.5 fold enrichment (6-mer frequency, TF over GST control)"
same,binding signal,FEV,"2.44 fold enrichment (6-mer frequency, TF over GST control)"
same,binding signal,ETV5,"1.65 fold enrichment (6-mer frequency, TF over GST control)"
same,binding signal,HSF1,"2.09 fold enrichment (6-mer frequency, TF over GST control)"
same,binding signal,SPIC,"1.48 fold enrichment (6-mer frequency, TF over GST control)"
same,binding signal,ELF4,"1.46 fold enrichment (6-mer frequency, TF over GST control)"
same,binding signal,ELK4,"1.33 fold enrichment (6-mer frequency, TF over GST control)"
same,binding signal,ETV2,"1.47 fold enrichment (6-mer frequency, TF over GST control)"
same,binding signal,ELF3,"1.32 fold enrichment (6-mer frequency, TF over GST control)"
same,binding signal,CRX,"3.2 fold enrichment (6-mer frequency, TF over GST control)"
same,binding signal,ETV1,"1.43 fold enrichment (6-mer frequency, TF over GST control)"
